# Molecular target: Tyrosine-protein kinase JAK2 (Homo sapiens) (UniProt O60674);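 also: mean JAK2 inhibition from the GSK PKIS screen, compounds tested at 1 µM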
# Conditions: at 1 µM
# Sequence of Tyrosine-protein kinase JAK2 (Homo sapiens) (O60674 whole entry): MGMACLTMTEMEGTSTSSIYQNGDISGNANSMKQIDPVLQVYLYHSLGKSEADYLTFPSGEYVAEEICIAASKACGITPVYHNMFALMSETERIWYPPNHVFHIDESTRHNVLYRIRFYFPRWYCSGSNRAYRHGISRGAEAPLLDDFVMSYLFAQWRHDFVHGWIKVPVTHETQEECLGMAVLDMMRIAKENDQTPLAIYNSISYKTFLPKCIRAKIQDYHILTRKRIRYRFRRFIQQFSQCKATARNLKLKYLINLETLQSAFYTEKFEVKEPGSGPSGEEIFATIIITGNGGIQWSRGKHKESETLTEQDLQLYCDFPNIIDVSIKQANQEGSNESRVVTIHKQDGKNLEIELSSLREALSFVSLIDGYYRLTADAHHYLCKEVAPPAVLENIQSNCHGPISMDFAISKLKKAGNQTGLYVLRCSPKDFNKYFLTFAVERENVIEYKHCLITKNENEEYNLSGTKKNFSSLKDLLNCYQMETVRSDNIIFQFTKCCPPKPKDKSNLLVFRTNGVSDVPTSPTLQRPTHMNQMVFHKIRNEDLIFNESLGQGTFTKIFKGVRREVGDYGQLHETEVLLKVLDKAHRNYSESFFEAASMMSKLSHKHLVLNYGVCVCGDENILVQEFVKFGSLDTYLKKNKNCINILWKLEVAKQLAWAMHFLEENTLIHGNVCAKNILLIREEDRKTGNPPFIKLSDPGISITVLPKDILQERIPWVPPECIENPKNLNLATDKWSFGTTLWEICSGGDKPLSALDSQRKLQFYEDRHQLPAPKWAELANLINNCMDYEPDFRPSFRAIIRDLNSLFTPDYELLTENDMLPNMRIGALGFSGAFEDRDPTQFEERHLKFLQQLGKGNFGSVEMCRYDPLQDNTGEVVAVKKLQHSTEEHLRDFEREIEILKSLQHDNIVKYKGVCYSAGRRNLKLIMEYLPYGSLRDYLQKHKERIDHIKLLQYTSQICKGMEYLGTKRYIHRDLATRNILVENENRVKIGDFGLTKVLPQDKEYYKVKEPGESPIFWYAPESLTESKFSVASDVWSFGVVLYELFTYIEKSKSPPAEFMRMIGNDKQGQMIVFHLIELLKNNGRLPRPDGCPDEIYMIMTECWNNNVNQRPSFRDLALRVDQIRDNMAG
row,SMILES,inhibition [%]
1,ON=C1CCc2cc(-c3nc(C4CCNCC4)[nH]c3-c3ccncc3)ccc21,0.28
2,CS(=O)(=O)Nc1cccc(-c2ccc3c(NC(=O)C4CC4)n[nH]c3c2)c1,1.32
3,NS(=O)(=O)c1ccc(-c2cc3ccncc3cc2OCc2ccccc2)cc1,3.23
4,[O-][S+]1CCN(Cc2ccc(-c3ccc4ncnc(Nc5ccc(OCc6ccccc6)c(Cl)c5)c4c3)o2)CC1,-0.25
5,N#Cc1c(NC(=O)c2ccccc2F)sc2c1CCCC2,-1.01
6,COc1cc2ncn(-c3cc(OCc4ccccc4S(C)(=O)=O)c(C#N)s3)c2cc1OC,29.4
7,NC(=O)c1cccc(Nc2nccc(Nc3cccc(F)c3)n2)c1,46.6
8,CN(C)C(=O)O[C@H]1CN[C@H](C#Cc2cc3ncnc(Nc4ccc(OCc5cccc(F)c5)c(Cl)c4)c3s2)C1,1.89
9,Cc1ccc(NC(=O)CC2CC2)cc1-c1ccc(C(=O)NCC2CC2)cc1,5.47
10,CN(C)c1cc2c(Nc3ccc4c(cnn4Cc4ccccc4)c3)ncnc2cn1,2.18
11,CN(c1ccc(NC(=O)Nc2ccc(OC(F)(F)F)cc2)cc1)c1ccnc(Nc2cccc(S(N)(=O)=O)c2)n1,1.31
12,CCS(=O)(=O)c1ccc(OC)c(Nc2ncc(-c3cccc(OC)c3)o2)c1,1.58
13,COc1cc(Nc2nccc(-c3cnn4ncccc34)n2)cc(OC)c1,36.4
14,O=C1Nc2ccc(-c3cccnc3)cc2C1=Cc1cc(Br)c(O)c(Br)c1,3.68
15,CN(C)C(=O)O[C@@H]1CN[C@@H](C#Cc2cc3ncnc(Nc4ccc(OCc5cccc(F)c5)c(Cl)c4)c3s2)C1,-0.45
16,Cc1nc(-c2ccccc2)n2nc(NCCCN3CCOCC3)ncc12,1.89
17,COc1cc(/C=N/Nc2ncnc3c2cnn3C(C)C)ccc1O,0.55

row,SMILES,inhibition [%]
1,COc1cccc(-n2nc(C)c3c(N/N=C(\C)c4ccncc4)ncnc32)c1,1.79
2,Cc1ccc2c(-c3ccnc(Nc4ccc5c(c4)OCCO5)n3)c(-c3ccc(C(F)(F)F)cc3)nn2n1,-1.16
3,COc1cc2ncnc(Nc3ccc4c(cnn4Cc4ccccc4)c3)c2cc1OC,1.11
4,Cc1ccc2c(-c3ccnc(Nc4cccc(C(F)(F)F)c4)n3)c(-c3ccccc3)nn2n1,2.03
5,Cc1cc(O)cc(C)c1/C=C/c1cncc(C(=O)N(C)C)c1,3.22
6,Nc1ccc(C#Cc2cncnc2Nc2ccc(OCc3cccc(F)c3)c(Cl)c2)cc1,0.43
7,Nc1nccc(-c2c(-c3ccc(F)cc3)ncn2CCCN2CCOCC2)n1,0.43
8,N#Cc1cccc(Nc2nccc(-c3cnn4ncccc34)n2)c1,22.1
9,NC(=O)c1sc(-n2cnc3ccccc32)cc1OCc1ccccc1Br,2.84
10,CCS(=O)(=O)c1ccc(OC)c(Nc2nccc(N(C)c3ccc4c(C)n[nH]c4c3)n2)c1,-0.31
11,O=C(Nc1ccc(Oc2ccc3[nH]c(NC(=O)c4ccco4)nc3c2)cc1)Nc1cc(C(F)(F)F)ccc1F,7.23
12,COC(=O)c1ccc2c(c1)C(=Cc1cc(Br)c(O)c(Br)c1)C(=O)N2,6.21
13,CCOc1nccc2c1nc(-c1nonc1N)n2CC,1.18
14,COC(=O)Nc1nc2cc(Oc3ccc(NC(=O)Nc4cccc(Br)c4)cc3)ccc2[nH]1,3.06
15,CCn1c(-c2nonc2N)nc2c(C#CC(C)(C)O)nc(OCCNC)cc21,3.3
16,NS(=O)(=O)c1cccc(-c2cc3ccncc3cc2OCc2ccccc2)c1,0.92
17,NS(=O)(=O)c1ccc(N/N=C2\C(=O)Nc3ccc(Cl)cc32)cc1,1.55

# Molecular target: T1, Tyrosine-protein kinase JAK3 (Homo sapiens) (UniProt P52333);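 also: values reported are mean percent inhibition of JAK3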
# T1 sequence (whole entry): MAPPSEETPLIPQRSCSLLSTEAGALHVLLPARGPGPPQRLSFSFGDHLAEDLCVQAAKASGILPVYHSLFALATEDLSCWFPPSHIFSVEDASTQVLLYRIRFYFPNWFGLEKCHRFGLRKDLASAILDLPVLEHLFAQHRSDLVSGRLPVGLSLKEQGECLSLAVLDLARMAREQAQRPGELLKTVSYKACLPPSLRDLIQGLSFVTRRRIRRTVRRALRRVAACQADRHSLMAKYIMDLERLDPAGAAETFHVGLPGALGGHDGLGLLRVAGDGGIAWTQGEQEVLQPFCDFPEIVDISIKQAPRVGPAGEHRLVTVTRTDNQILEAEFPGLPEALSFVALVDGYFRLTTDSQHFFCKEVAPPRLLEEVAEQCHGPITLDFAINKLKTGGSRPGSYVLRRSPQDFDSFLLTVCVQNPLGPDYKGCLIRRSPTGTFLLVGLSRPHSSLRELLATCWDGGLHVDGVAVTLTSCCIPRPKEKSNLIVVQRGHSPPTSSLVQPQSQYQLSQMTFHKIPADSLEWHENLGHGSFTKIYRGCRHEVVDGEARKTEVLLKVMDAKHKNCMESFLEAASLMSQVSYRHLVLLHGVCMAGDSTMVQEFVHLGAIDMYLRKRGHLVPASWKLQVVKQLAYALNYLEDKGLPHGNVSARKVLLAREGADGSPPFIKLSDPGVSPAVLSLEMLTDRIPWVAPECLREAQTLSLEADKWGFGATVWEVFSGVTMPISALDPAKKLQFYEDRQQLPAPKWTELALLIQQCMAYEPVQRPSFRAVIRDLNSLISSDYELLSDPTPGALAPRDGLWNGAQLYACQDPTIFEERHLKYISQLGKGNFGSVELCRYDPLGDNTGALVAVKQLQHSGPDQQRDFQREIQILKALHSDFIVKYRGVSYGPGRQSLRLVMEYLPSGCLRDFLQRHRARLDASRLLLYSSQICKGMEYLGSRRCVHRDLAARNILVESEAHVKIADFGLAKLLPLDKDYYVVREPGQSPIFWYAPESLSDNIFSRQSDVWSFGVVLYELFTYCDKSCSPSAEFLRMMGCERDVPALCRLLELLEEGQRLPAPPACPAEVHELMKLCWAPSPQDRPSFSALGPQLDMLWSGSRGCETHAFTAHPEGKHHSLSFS
# Conditions: at 0.1 µM
row,SMILES,inhibition [%]
1,ON=C1CCc2cc(-c3nc(C4CCNCC4)[nH]c3-c3ccncc3)ccc21,-1.58
2,CS(=O)(=O)Nc1cccc(-c2ccc3c(NC(=O)C4CC4)n[nH]c3c2)c1,-0.13
3,NS(=O)(=O)c1ccc(-c2cc3ccncc3cc2OCc2ccccc2)cc1,-0.75
4,[O-][S+]1CCN(Cc2ccc(-c3ccc4ncnc(Nc5ccc(OCc6ccccc6)c(Cl)c5)c4c3)o2)CC1,-1.01
5,N#Cc1c(NC(=O)c2ccccc2F)sc2c1CCCC2,-1.04
6,COc1cc2ncn(-c3cc(OCc4ccccc4S(C)(=O)=O)c(C#N)s3)c2cc1OC,5.19
7,NC(=O)c1cccc(Nc2nccc(Nc3cccc(F)c3)n2)c1,-1.62
8,CN(C)C(=O)O[C@H]1CN[C@H](C#Cc2cc3ncnc(Nc4ccc(OCc5cccc(F)c5)c(Cl)c4)c3s2)C1,-0.68
9,Cc1ccc(NC(=O)CC2CC2)cc1-c1ccc(C(=O)NCC2CC2)cc1,-0.78
10,CN(C)c1cc2c(Nc3ccc4c(cnn4Cc4ccccc4)c3)ncnc2cn1,-0.53
11,CN(c1ccc(NC(=O)Nc2ccc(OC(F)(F)F)cc2)cc1)c1ccnc(Nc2cccc(S(N)(=O)=O)c2)n1,-2.38
12,CCS(=O)(=O)c1ccc(OC)c(Nc2ncc(-c3cccc(OC)c3)o2)c1,-1.19
13,COc1cc(Nc2nccc(-c3cnn4ncccc34)n2)cc(OC)c1,7.71
14,O=C1Nc2ccc(-c3cccnc3)cc2C1=Cc1cc(Br)c(O)c(Br)c1,-1.1
15,CN(C)C(=O)O[C@@H]1CN[C@@H](C#Cc2cc3ncnc(Nc4ccc(OCc5cccc(F)c5)c(Cl)c4)c3s2)C1,0.14
16,Cc1nc(-c2ccccc2)n2nc(NCCCN3CCOCC3)ncc12,-2.38
17,COc1cc(/C=N/Nc2ncnc3c2cnn3C(C)C)ccc1O,0.75

row,SMILES,inhibition [%]
1,COc1cccc(-n2nc(C)c3c(N/N=C(\C)c4ccncc4)ncnc32)c1,-1.14
2,Cc1ccc2c(-c3ccnc(Nc4ccc5c(c4)OCCO5)n3)c(-c3ccc(C(F)(F)F)cc3)nn2n1,-2.23
3,COc1cc2ncnc(Nc3ccc4c(cnn4Cc4ccccc4)c3)c2cc1OC,-1.67
4,Cc1ccc2c(-c3ccnc(Nc4cccc(C(F)(F)F)c4)n3)c(-c3ccccc3)nn2n1,-1.71
5,Cc1cc(O)cc(C)c1/C=C/c1cncc(C(=O)N(C)C)c1,-0.76
6,Nc1ccc(C#Cc2cncnc2Nc2ccc(OCc3cccc(F)c3)c(Cl)c2)cc1,-2.62
7,Nc1nccc(-c2c(-c3ccc(F)cc3)ncn2CCCN2CCOCC2)n1,-0.85
8,N#Cc1cccc(Nc2nccc(-c3cnn4ncccc34)n2)c1,5.73
9,NC(=O)c1sc(-n2cnc3ccccc32)cc1OCc1ccccc1Br,-2.53
10,CCS(=O)(=O)c1ccc(OC)c(Nc2nccc(N(C)c3ccc4c(C)n[nH]c4c3)n2)c1,-1.93
11,O=C(Nc1ccc(Oc2ccc3[nH]c(NC(=O)c4ccco4)nc3c2)cc1)Nc1cc(C(F)(F)F)ccc1F,-3.43
12,COC(=O)c1ccc2c(c1)C(=Cc1cc(Br)c(O)c(Br)c1)C(=O)N2,1.39
13,CCOc1nccc2c1nc(-c1nonc1N)n2CC,0.47
14,COC(=O)Nc1nc2cc(Oc3ccc(NC(=O)Nc4cccc(Br)c4)cc3)ccc2[nH]1,-0.45
15,CCn1c(-c2nonc2N)nc2c(C#CC(C)(C)O)nc(OCCNC)cc21,-2.54
16,NS(=O)(=O)c1cccc(-c2cc3ccncc3cc2OCc2ccccc2)c1,-0.33
17,NS(=O)(=O)c1ccc(N/N=C2\C(=O)Nc3ccc(Cl)cc32)cc1,-2.01

# Source: ChEMBL document CHEMBL1961873, “Compounds: GSK PKIS; Assays: Nanosyn kinase panel” (2012)
